Drawing on PubChem BioAssay (NCI), this text covers growth for 40 compounds.

Compounds without any hit were thinned out: in the full panel of roughly 83,000, 20% have a hit.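 Values shown are percent growth following 48 h exposure of cells in 96-well plates to a single concentration of compound; below 10 was considered active.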 Unmarked numbers belong to inactive results. The source made the active and inactive calls.

The assay concerns HL-60(TB) leukemia. Nature of the assay: NCI-60 one-dose screen, 48 h (100 = growth as untreated, 0 = no growth, -100 = all killed). The following applies: 10 µM unless noted.
With `CC(=O)/C(C)=N\OC(=O)Nc1ccccc1`, the growth was 102%.
Turning to `c1nc(N2CCOCC2)c2[nH]ccc2n1`, the growth is 90.2%.
Regarding `CCOC(=O)c1cc(/C(=N\O)c2cc(OC)c(OC)c(OC)c2)n2cc(C)cc(C)c12`, the growth is 9.42% (active).
On to `O=S1(=O)N(Cc2ccccc2)[C@@H](Cc2ccccc2)C2O[C@H]2[C@H](Cc2ccccc2)N1Cc1ccccc1` (stereo not given in full), for which the growth was 46%.
As for `CCCCCN1C=C/C(=C\C(=O)N(C)c2ccccc2Br)c2ccccc21`, the figure is 76.9%.
As to `CC(=O)/C(=C\c1ccc(Cl)cc1)c1ccccc1`, the growth was -16.2% (active).
As for `O=C1C(Cl)=C(N/N=c2/[nH][nH]/c(=N/NC3=C(Cl)C(=O)c4ccccc4C3=O)c3ccccc23)C(=O)c2ccccc21`, the figure is 39.5%.
As for `COc1ccc(Cl)cc1Nc1nc(C(F)(F)F)ccc1C(=O)N/N=C/c1ccc([N+](=O)[O-])cc1`, the figure is -10.8% (active); as for `C#CC#CC#CC#CC#CC#CC#CC#CCC1OCC(COC(=O)O[C@@H](C(=O)O[C@H]2C[C@@]3(O)[C@@H](OC(=O)c4ccccc4)[C@@H]4[C@]5(OC(C)=O)CO[C@@H]5C[C@H](O)[C@@]4(C)C(=O)[C@H](OC(C)=O)C(=C2C)C3(C)C)[C@@H](NC(=O)c2ccccc2)c2ccccc2)O1` (stereo not given in full), 5.04% (active); as for `COc1ccc(/C(=C(\c2ccccc2)[N+](=O)[O-])c2ccc(OCCN3CCCC3)cc2)cc1`, 64.1%.
Consider `Cc1ccc(C2NC(=S)N3C(c4ccc(C)cc4)NC(=S)N23)cc1` (stereo not given), for which the growth was -23.9% (active).
As for `CN1C(=O)N(C)C2C1NN=c1s/c(=C\C=C\c3ccccc3)c(=O)n12` (stereo not given), the growth was 17.1%.
With `COc1ccc(C(c2cc(OC)c(OC)c(OC)c2)N2CCCCC2)cc1` (stereo not given) the figure was 4.36% (active); with `Nc1c(C(=O)Nc2cccc(C(F)(F)F)c2)sc2nc3c(cc12)C(O)CCC3` (stereo not given), -0.216% (active); with `Nc1nc(N)c2cc(S(=O)(=O)c3cccc(C(F)(F)F)c3)ccc2n1`, 30.9%.
On to `COc1cc(OC)c(C(=O)/C=C/c2cccc(C(F)(F)F)c2)c(OC)c1`, for which the growth was -26.6% (active).
With `c1cc(C2CCCCC2)ccc1-c1cnc2nonc2n1`, the growth was -27.3% (active).
In the case of `CC1=C([Se]CC(OC(=O)[C@@H](CO)NC(=O)OC(C)(C)C)C(=O)NC(C)(C)C)C(=O)c2ccccc2C1=O` (stereo not given in full), the growth was -36.2% (active).
Take `COc1ccc(Nc2ncc(C#N)c(NCCCNC(=O)C3CCC3)n2)cc1`: the growth is 41%.
Take `N#CSCc1ccc(Cl)c(CSC#N)c1`: the growth was 0.395% (active).
As for `O=C(OCC1OC(n2cc(C(F)(F)F)c(=O)[nH]c2=O)CC1OC(=O)c1ccc([N+](=O)[O-])cc1)c1ccc([N+](=O)[O-])cc1` (stereo not given), the figure is 62.7%; as for `O=C(CCCCCCCCC(=O)N/N=C\c1cc(Cl)ccc1O)N/N=C\c1cc(Cl)ccc1O`, 9.81% (active).
For the compound `COC1(OC)C2(Cl)CCC1(Cl)C(Cl)=C2Cl`, the growth is 139%.
With `CCOC(=O)c1c(C=O)nc2ccccc2c1/C=C/c1ccc(Cl)cc1` the figure was 69.7%.
As for `CCCCCCCC/C=C\CCCCCCCCOc1ccccc1CC(=O)NCC[N+](C)(C)C`, the growth is 67%.
Turning to `CC(C)CCSc1nc(Nc2ccccc2)c(C#N)c(-c2ccc(F)cc2)n1`, the growth was 59.6%.
Take `CCNc1ncnc2c1cnn2C1CCCO1` (stereo not given): the growth is 92.5%.
`COc1ccc(-c2nn(-c3cccc(Cl)c3)cc2C2CC(c3ccccc3)=NN2C(C)=O)cc1` (stereo not given): the growth is 101%.
Turning to `CCOC(=O)c1sc(NC(=O)COc2ccc(/C=C3\CCc4cc(OC)ccc4C3=O)cc2)nc1C`, the growth was -57.4% (active).
With `NCCSC(C[N+](=O)[O-])c1ccccc1Cl` (stereo not given), the growth was 31.8%.
In the case of `O=C(/C=C\c1ccccc1)N1c2ccccc2CC1c1c[nH]c2ccccc12` (stereo not given), the growth was 73.5%.
As to `CC[C@H](CO)Nc1nc(NCc2ccccc2)n2ncc(C(C)C)c2n1`, the growth is -38.2% (active).
`CCOP(=O)(NC(c1ccccc1)c1ccccc1)OCC`: the growth is 101%.
Turning to `O=C(NCCN1CCCC1)n1cc(-c2ccncc2)c(-c2cc(O)cc(Cl)c2)n1`, the growth was 95%.
With `CCSc1nnc(NC(=O)Cc2ccc(Cl)cc2)s1` the figure was 96.8%; with `CC1(C)N=C(N)N=C(N)N1c1ccc(F)c(C(F)(F)F)c1`, 13.4%.
As for `O=C(NCCCNC(=O)OCc1ccc2c(Br)cc(Br)c(O)c2n1)OCc1ccc2c(Br)cc(Br)c(O)c2n1`, the growth was -25.4% (active).
Take `C=C(c1ccc(OC)c(/C=C/C(=O)c2cc(OC)c(OC)c(OC)c2)c1)c1cc(OC)c(OC)c(OC)c1`: the growth is 12.8%.
For `O=[N+]([O-])c1ccc(S(=O)(=O)N2CCN(c3ccnc4cc(Cl)ccc34)CC2)c([N+](=O)[O-])c1`, the growth is 75.7%.
As for `O=C(N=Nc1c(O)[nH]c2ccccc12)Nc1ccc(Br)cc1`, the growth is 70.2%.
